Measurements published in PubChem BioAssay (EPA / NIEHS).
Results filed as inconclusive are left out. Calls of active or inactive are those of the source. The calls were made as follows: active = hit-call score of the fitted dose curve at least 0.9, where 1 is the maximum; inconclusive = response in the unintended direction; inactive = score below 0.9.

Legend:
[1] = TOX21_p53_BLA_p2_viability: Viability Assessment in the Tox21 HCT-116 p53 Agonism Beta-lactamase Assay, Phase 2 (AID 2283591);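 also: actives lower the ATP signal meaning cytotoxicity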
Summary of the method: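 HCT116 p53-bla cells, 4000/well, dosed after 5 h plating (217-fold dilution of DMSO stocks) and incubated 16 h at 37C. Viability taken as cellular ATP by CellTiter-Glo luminescence after 30 min RT; signal loss marks cytotoxicity.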

[2] = molecular target: Cellular tumor antigen p53 (Homo sapiens) (UniProt P04637); test: TOX21_p53_BLA_p2_ratio: Tox21 HCT-116 p53 Agonism Beta-lactamase Assay, Ratio, Phase 2 (AID 2283592)
Cellular tumor antigen p53 (Homo sapiens), sequence (P04637 whole entry, looked up): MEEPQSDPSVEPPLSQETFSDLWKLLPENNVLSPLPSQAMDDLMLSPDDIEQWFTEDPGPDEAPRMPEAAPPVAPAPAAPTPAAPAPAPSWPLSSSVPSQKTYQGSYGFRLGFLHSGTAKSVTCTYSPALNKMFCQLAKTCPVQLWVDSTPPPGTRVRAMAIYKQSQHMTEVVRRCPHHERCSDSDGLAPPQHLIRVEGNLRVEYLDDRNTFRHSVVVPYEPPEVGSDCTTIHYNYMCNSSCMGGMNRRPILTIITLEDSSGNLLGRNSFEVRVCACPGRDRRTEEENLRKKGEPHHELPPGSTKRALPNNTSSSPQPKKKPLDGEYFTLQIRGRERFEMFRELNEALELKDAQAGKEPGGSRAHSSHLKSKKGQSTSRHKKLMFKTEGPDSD
Summary of the method: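 Read-out is the blue/green (460/530 nm, 405 nm excitation) ratio after 2 h CCF4-AM loading, fitted as gain versus DMSO. Compounds, pinned at 217-fold dilution from DMSO stocks, stayed 16 h on HCT-116 beta-lactamase reporter cells seeded 5 h earlier.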

[3] = TOX21_p53_BLA_p3_viability: Viability Assessment in the Tox21 HCT-116 p53 Agonism Beta-lactamase Assay, Phase 3 (AID 2283593);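 also: cells exposed to compound for 16 h before reading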
Summary of the method: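 HCT116 cells, 4000/well, dosed 5 h after plating by pin transfer (217-fold dilution from DMSO stock) and incubated 16 h at 37C, 5% CO2. Viability read as ATP luminescence with CellTiter-Glo after 30 min at room temperature.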

[4] = molecular target: Cellular tumor antigen p53 (Homo sapiens) (UniProt P04637); test: TOX21_p53_BLA_p3_ratio: Tox21 HCT-116 p53 Agonism Beta-lactamase Assay, Ratio, Phase 3 (AID 2283596)
Summary of the method: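 Cells were seeded at 4000/well, rested 5 h at 37C, then dosed with DMSO compound solutions (217-fold dilution) for 16 h. CCF4-AM substrate was loaded for 2 h at room temperature, and the 460/530 nm emission ratio was fitted for gain of signal versus DMSO.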

[5] = TOX21_p53_BLA_p4_viability: Viability Assessment in the Tox21 HCT-116 p53 Agonism Beta-lactamase Assay, Phase 4 (AID 2283597);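 also: hits lower the luminescence signal meaning cytotoxicity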
Summary of the method: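 Cytotoxicity as reduced cellular ATP (CellTiter-Glo luminescence, 30 min room temperature), measured in the same wells following the CCF4 FRET p53 reading. Human HCT-116 cells received compounds in DMSO (217-fold dilution) for 16 h.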

[6] = molecular target: Cellular tumor antigen p53 (Homo sapiens) (UniProt P04637); test: TOX21_p53_BLA_p5_ratio: Tox21 HCT-116 p53 Agonism Beta-lactamase Assay, Ratio, Phase 5 (AID 2283599)
Summary of the method: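 HCT-116 p53-bla cells (4000/well) plated 5 h, dosed with compound (217-fold DMSO dilution) for 16 h at 37 C; CCF4-AM substrate 2 h at room temperature. Activity is the 460/530 nm emission ratio (405 nm excitation), fitted in gain-of-signal direction versus DMSO.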

[7] = molecular target: Cellular tumor antigen p53 (Homo sapiens) (UniProt P04637); test: TOX21_p53_BLA_p4_ratio: Tox21 HCT-116 p53 Agonism Beta-lactamase Assay, Ratio, Phase 4 (AID 2283601)
Summary of the method: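 HCT-116 p53 beta-lactamase reporter cells (4000/well) preincubated 5 h, then compound (217-fold dilution of DMSO stock) for 16 h at 37C. CCF4-AM substrate added 2 h at room temperature; 460/530 nm emission ratio fitted upward versus DMSO.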

[8] = TOX21_p53_BLA_p5_viability: Viability Assessment in the Tox21 HCT-116 p53 Agonism Beta-lactamase Assay, Phase 5 (AID 2283600)
Summary of the method: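 Viability came from CellTiter-Glo ATP luminescence, read after 30 min at room temperature. Before this, HCT-116 p53-bla cells (4000/well) had 16 hours of compound exposure at 37C, with DMSO stocks diluted 217-fold on transfer.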

[9] = molecular target: PGR (gene 5241) (UniProt P06401); test: TOX21_PR_BLA_Followup_Antagonist_ratio: Tox21 HEK293 Progesterone Receptor (PR) Antagonism Beta-lactamase Follow-Up Assay, Ratio (AID 2283934)
PGR (gene 5241), sequence (P06401 whole entry, looked up, the tested form may be a part): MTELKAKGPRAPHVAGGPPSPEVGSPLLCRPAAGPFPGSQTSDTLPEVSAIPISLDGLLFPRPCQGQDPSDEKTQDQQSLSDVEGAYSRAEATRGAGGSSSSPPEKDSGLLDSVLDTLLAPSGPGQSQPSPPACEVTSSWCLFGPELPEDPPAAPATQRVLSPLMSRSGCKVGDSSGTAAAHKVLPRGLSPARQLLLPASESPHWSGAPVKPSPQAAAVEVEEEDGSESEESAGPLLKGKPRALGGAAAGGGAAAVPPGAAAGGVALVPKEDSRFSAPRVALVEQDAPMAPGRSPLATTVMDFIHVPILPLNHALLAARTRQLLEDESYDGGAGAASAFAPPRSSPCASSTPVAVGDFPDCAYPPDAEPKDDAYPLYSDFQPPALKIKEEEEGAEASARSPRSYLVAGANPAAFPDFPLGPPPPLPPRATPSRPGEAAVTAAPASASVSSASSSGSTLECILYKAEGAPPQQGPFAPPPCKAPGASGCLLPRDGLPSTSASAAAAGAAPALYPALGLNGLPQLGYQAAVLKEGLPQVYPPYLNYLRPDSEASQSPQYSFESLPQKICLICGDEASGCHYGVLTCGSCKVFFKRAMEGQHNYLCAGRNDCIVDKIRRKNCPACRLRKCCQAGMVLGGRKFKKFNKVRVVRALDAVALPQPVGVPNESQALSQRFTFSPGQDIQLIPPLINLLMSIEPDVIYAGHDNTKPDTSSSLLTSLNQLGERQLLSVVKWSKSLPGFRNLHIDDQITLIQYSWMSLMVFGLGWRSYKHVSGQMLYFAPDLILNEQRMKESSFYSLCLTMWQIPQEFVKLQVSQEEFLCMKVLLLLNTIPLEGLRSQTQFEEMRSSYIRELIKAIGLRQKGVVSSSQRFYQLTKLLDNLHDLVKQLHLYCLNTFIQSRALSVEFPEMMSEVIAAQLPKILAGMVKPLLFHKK
Summary of the method: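 Read-out: blue/green beta-lactamase FRET ratio (cleaved ch2 over uncleaved ch1), fitted relative to DMSO baseline. Cells: PR-UAS-bla HEK293T, GAL4-UAS reporter, stimulated with 1 nM R5020 final; 16 hr compound exposure, 37C.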

[10] = TOX21_PR_BLA_Followup_Agonist_viability: Viability Assessment in the Tox21 HEK293 Progesterone Receptor (PR) Agonism Beta-lactamase Follow-Up Assay (AID 2283935);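 also: signal loss means lower viability so actives are cytotoxic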
Summary of the method: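 Luminescent ATP quantitation (CellTiter-Glo, 30 min, room temperature) in the same wells as the beta-lactamase read, on PR-UAS-bla HEK293T cells exposed to compound for 16 hr at 37C in 2% charcoal-stripped serum.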

[11] = TOX21_PR_BLA_Followup_Antagonist_viability: Viability Assessment in the Tox21 HEK293 Progesterone Receptor (PR) Antagonism Beta-lactamase Follow-Up Assay (AID 2283936);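 also: cells exposed to compound with R5020 agonist for 16 h; hits lower the luminescence signal meaning cytotoxicity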
Summary of the method: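 PR-UAS-bla HEK293T cells in medium with 2% charcoal-stripped FBS were treated with compounds plus R5020 for 16 hr at 37C. After the beta-lactamase read, CellTiter-Glo was added to the same wells and luminescence read after 30 min at room temperature.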

[12] = molecular target: PGR (gene 5241) (UniProt P06401); test: TOX21_PR_LUC_Followup_Antagonist: Tox21 HEK293 Progesterone Receptor (PR) Antagonism Luciferase Follow-Up Assay (AID 2283938);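 also: curve fitted upward as signal gain over DMSO baseline despite antagonist label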
Summary of the method: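 Luminescence from ONE-Glo was measured 30 min after reagent addition, following 16 h exposure of HEK293-PR-A-luc cells (3,000/well, plated 5 h earlier) to DMSO-dissolved compounds at 37C; DMSO served as baseline.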

[13] = TOX21_PR_LUC_Followup_Antagonist_viability: Viability Assessment in the Tox21 HEK293 Progesterone Receptor (PR) Antagonism Luciferase Follow-Up Assay (AID 2283940)
Summary of the method: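 Read-out: CellTiter-Glo ATP luminescence, loss of signal taken as reduced viability. Cells: HEK293-PR-A-luc, 3,000/well, 5 h settling, then 16 h compound exposure at 37C, 0% CO2.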

[14] = TOX21_PR_LUC_Followup_Agonist_viability: Viability Assessment in the Tox21 HEK293 Progesterone Receptor (PR) Agonism Luciferase Follow-Up Assay (AID 2283941);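 also: loss of signal means cytotoxicity so actives lower viability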
Summary of the method: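 Cytotoxicity counter-screen: ATP content by CellTiter-Glo luminescence, loss of signal = reduced viability. HEK293-PR-A-luc, 3,000 cells/well, compound exposure 16 h, 37C.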

Measured: AC50

O=C(O)CCc1nc2ccccc2[nH]1
inactive: [1] | [2] | [3] | [4] | [5] | [6] | [7]

Cc1c(C(=O)NCCO)[n+](=O)c2ccccc2n1[O-]
inactive: [1] | [2] | [3] | [4] | [5] | [6] | [7]

COc1cc(/C=C/c2ccccc2)oc(=O)c1
inactive: [1] | [2] | [3] | [4] | [5] | [6] | [7]

C[C@@H]1CCC[C@H](C)N1
inactive: [1] | [2] | [3] | [4] | [5] | [6] | [7]

CC(=O)NCCCCCC(=O)O
inactive: [1] | [2] | [3] | [4] | [5] | [6] | [7]

CN(C)CCCCl
inactive: [1] | [2] | [3] | [4] | [5] | [6] | [7]

C[CH2][Ge]([Cl])([CH2]C)[CH2]C
inactive: [1] | [2] | [3] | [4] | [5] | [8]

Cc1nnc(C(C)C)n1C1C[C@H]2CC[C@@H](C1)N2CC[C@@H](NC(=O)C1CCC(F)(F)CC1)c1ccccc1 (stereo not given in full)
inactive: [1] | [2] | [3] | [4] | [5] | [8]

Cc1ccc2c(n1)Oc1ccc(C(C)C(=O)OCC(=O)N(C)C)cc1C2 (stereo not given)
inactive: [1] | [2] | [3] | [4] | [5] | [8]

O=[N+]([O-])c1ccc(NCCO)c(OCCO)c1
inactive: [1] | [2] | [3] | [4] | [5] | [6] | [7]

O=C(C=Cc1ccc(O)c(O)c1)O[C@@H]1C[C@@](OC(=O)C=Cc2ccc(O)c(O)c2)(C(=O)O)C[C@@H](O)[C@@H]1O
inactive: [1] | [2] | [3] | [4] | [5] | [6] | [7]

C[N+]1(C)CCC(=C(c2ccccc2)c2ccccc2)CC1
inactive: [1] | [2] | [3] | [4] | [5] | [8]

COc1cc2c(cc1OC)-c1cc3ccc(OC)c(OC)c3c[n+]1CC2
inactive: [1] | [2] | [3] | [4] | [5] | [8]

C1=CC2C3C=CC(C3)C2C1 (stereo not given) (tested in a mixture with another compound)
inactive: [1] | [2] | [3] | [4] | [5] | [8]

CCOC(=O)C1=C(C)NC(C)=C(C(=O)OC)C1c1cccc([N+](=O)[O-])c1 (stereo not given)
active: [9] 14.9 µM | [12] 11.2 µM
not listed: [8]
inactive: all other assays above
